For this experiment, the system named is A549. Kind of experiment: relative viability (normalised to negative control = 1, bortezomib = 0) (fraction); higher = less cytotoxic. Conditions: inflammatory serum-free RHB-A with cytokines + LPS, 5 d + 24 h CellTiter-Blue. As for the experimental part: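 A549 KRAS-mutant NSCLC cells, pre-treated 5 µM GSK126 or vehicle (DMSO), were seeded at 250 cells/well in 384-well plates in serum-free RHB-A medium with inflammatory cytokines/LPS and treated with Selleck kinase inhibitor and NCI oncology compounds at 30 or 300 nM in triplicate, refreshed at 48 h. Viability was read by CellTiter-Blue after 5 d plus 24 h and normalised per plate with cellHTS2 (mean of bortezomib positive control = 0, mean of negative control = 1).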
(In general: Alamar Blue is a resazurin reagent that responds to reducing activity.)

Where [1] appears, read: compound 30 nM, GSK126 pretreatment: 5 uM GSK126.
[2] abbreviates: compound 30 nM, GSK126 pretreatment: none (vehicle).
[3] abbreviates: compound 300 nM, GSK126 pretreatment: 5 uM GSK126.
Where [4] appears, read: compound 300 nM, GSK126 pretreatment: none (vehicle).

The structures appear in SMILES notation. Structures can show the parent of a compound that is named as a salt. ± gives the standard deviation of the averaged measurements.

Consider `Oc1ncc(N(CCCl)CCCl)c(O)n1` [Uracil mustard], for which the relative viability under setting [1] was found to be 0.792 ± 0.024, the relative viability under setting [2] worked out at 0.801 ± 0.027, the relative viability under setting [3] was 0.81 ± 0.029 and the relative viability under setting [4] is 0.87 ± 0.03.

As to `Cc1c(N)nc([C@H](CC(N)=O)NC[C@H](N)C(N)=O)nc1C(=O)N[C@H](C(=O)N[C@H](C)[C@@H](O)[C@H](C)C(=O)N[C@H](C(=O)NCCc1nc(-c2nc(C(=O)NCCC[S+](C)C)cs2)cs1)[C@@H](C)O)[C@@H](OC1OC(CO)C(O)C(O)C1OC1OC(CO)C(O)C(OC(N)=O)C1O)c1cnc[nH]1` (stereo not given in full) [Bleomycin sulfate], the relative viability runs as follows: under setting [1], 0.821 ± 0.13; under setting [2], 0.871 ± 0.061; under setting [3], 0.739 ± 0.064; under setting [4], 0.84 ± 0.069.

As to `O=P1(NCCCl)OCCCN1CCCl` (stereo not given) [Ifosfamide], the relative viability by setting is: under setting [1], 0.792 ± 0.087; under setting [2], 0.806 ± 0.063; under setting [3], 0.803 ± 0.16; under setting [4], 0.91 ± 0.11.

`N.N.[Cl][Pt][Cl]` [Cisplatin]: the relative viability by setting is: under setting [1], 0.813 ± 0.035; under setting [2], 0.812 ± 0.029; under setting [3], 0.839 ± 0.099; under setting [4], 0.875 ± 0.018.

Consider `Cn1cc(C2=C(c3cn(C4CCN(Cc5ccccn5)CC4)c4ccccc34)C(=O)NC2=O)c2ccccc21` [Enzastaurin], for which the relative viability reads like this: under setting [1], 0.823 ± 0.11; under setting [2], 0.831 ± 0.05; under setting [3], 0.789 ± 0.042; under setting [4], 0.802 ± 0.037.

The values above are taken from the supplement of paper PMC6279402.
